SMILES strings stand for the structures. Results filed as inconclusive are left out. Entries that show only a call come without a potency. Values without a mark were called inactive. Calls of active or inactive are those of the source. Calls follow the shape of the dose curve; as a rule, active = well fitted activation curve with a large enough effect in the repeat runs; inconclusive = weak or mixed curves; inactive = flat fitted curve, though single readings scatter.

This test in a line: A CellTox Green Cytotoxicity Assay to monitor cytotoxicity in HepG2 cells - 32 hour (AID 1224883). Also: nearly all actives have a fitted effect of over 50% in size. To be noted: CellTox Green fluorescence; series mostly up to 76.8 µM. In outline: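 First, HepG2 cells (600/well) mixed with reagent were plated; second, after 5 h at 37 C they received compounds via pintool; third, fluorescence was measured at 0 h through 40 h at 8 h intervals.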
As to `OCCCCC(O)CO` (centres undefined), the Potency result is “inactive”.
On to `Cc1cccc2nccnc12`, for which the Potency entry is “inactive”.
Same read-out and setting: then `CN(C)C(=O)CNC(=O)Cc1ccccc1`, with “inactive”; and `CN(CCOc1ccc(NS(C)(=O)=O)cc1)CCc1ccc(NS(C)(=O)=O)cc1`, with “inactive”; and `C=CC(OCC)OCC`, with “inactive”.
As for `CCCCCCCCSCC`, the Potency entry is “inactive”.
On the same count and under the same terms, the same measure for `Cc1[nH]cnc1-c1ccc(Cl)cc1`: “inactive”; for `c1ccc2c(c1)ccc1c3ccccc3ccc21`: “inactive”.
Same read-out and setting: then `NS(=O)(=O)c1cc2c(cc1Cl)CN(C1CCCCC1)C2=O`, with “inactive”.
Regarding `Oc1cn2c(n1)Nc1ccc(Cl)c(Cl)c1C2`, the cytotoxicity increase was -1.99% [at 15.8 µM].
With `CCOC(=O)c1ncn2c1CN(C)C(=O)c1cc(F)ccc1-2`, the Potency entry is “inactive”.
The same measure, in the same setting: then `CN1C(C)(C)CCCC1(C)C`, with “inactive”.
Take `C[Si](C)=O`: the cytotoxicity increase was -6.59% [at 6.97 µM].
Consider `CCc1ccc(C=O)cc1`, for which the Potency entry was “inactive”.
`CC(=O)OC(C)OC(=O)C(C)c1ccc(-c2ccccc2)c(F)c1` (centres undefined): the Potency result was “inactive”.
Turning to `COP(=O)(OC)OC(c1ccc(Cl)cc1)P(=O)(OC)OC` (centres undefined), the Potency entry is “inactive”.
Same read-out and setting: the same measure for `CCOCCOCCOCC`: “inactive”.
On the same count and under the same terms, the same measure for `CC1=C(C(=O)O)N2C(=O)[C@@H](NC(=O)[C@H](N)c3ccc(O)cc3)[C@H]2SC1`: “inactive”; for `CC(C)CC(=O)O`: “inactive”.
On the same count and under the same terms, the same measure for `CC(COC(C)(C)C)OCCCO` (centres undefined): “inactive”.
On to `CC(C)CCCCOC(=O)c1ccccc1C(=O)OCCCCC(C)C`, for which the Potency entry was “inactive”.
Same read-out and setting: then `CC(CO)c1ccccc1` (centres undefined), with “inactive”.
Still for that read-out and setting: the same measure for `O=C(OCC(COC(=O)c1cccnc1)(COC(=O)c1cccnc1)COC(=O)c1cccnc1)c1cccnc1`: “inactive”; for `CCOC(=O)c1ccc(OC(=O)CCCCCN=C(N)N)cc1`: “inactive”.

Values taken from PubChem BioAssay (Tox21).
